Bioassay records: PubChem, National Center for Advancing Translational Sciences (NCATS)
mIDH1 inhibitor = inhibitors of human mutant IDH1 R132H. 0.093% of 390,000 active. IDH1-R132H enzyme, NADPH consumption, diaphorase/resazurin fluorescence. O75874. Potency, µM (top dose mostly 76.6 µM), for inactives: top-dose activity change, negative = inhibition, most hits filed as inhibitors; also: potency is read from the fitted curve at half-maximal effect; % is scaled to controls: 0 for no effect and ±100 for the full control effect; nearly all actives have a fitted effect of over 65% in size
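IDH1-R132H (0.5 ug/mL dispensed) in pH 7.5 Tris buffer was preincubated 30 min with compound, then given a substrate mix of 0.016 mM NADPH and 2 mM alpha-KG for 80 min at room temperature; remaining NADPH was read by diaphorase/resazurin fluorescence.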
D3 antag = antagonists of human D3 dopamine receptor. P35462. 2.5% of 360,000 active. AID 652054. D3R cells, DiscoveRx beta-arrestin luminescence, antagonist mode; hits give low values. max response, negative = inhibition, %; in the data active = max response below about -50%; also: % is scaled to controls: 0 for no effect and ±100 for the full control effect
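Cells expressing the human receptor were seeded at 1500 cells/well, incubated overnight at 37 degrees C in 5% CO2, then exposed to library compounds with dopamine controls for 90 minutes at 37 degrees C before luminescent detection.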
B2AR arrestin = agonists driving beta-arrestin recruitment to human beta2-adrenergic receptor | Potency, µM (titrated, usually from 46.1 µM), without a hit: at the highest dose activation, hits mostly activators | 0.02% of 330,000 active | P07550 | AID 492947 | beta-arrestin recruitment to beta2AR, cell-based reporter;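 also: potency is read from the fitted curve at half-maximal effect; 0% = DMSO controls and full agonism = EC100 isoproterenol or metaproterenol; nearly all actives have a fitted effect of over 65% in size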
Target sequence (P07550 whole entry, looked up): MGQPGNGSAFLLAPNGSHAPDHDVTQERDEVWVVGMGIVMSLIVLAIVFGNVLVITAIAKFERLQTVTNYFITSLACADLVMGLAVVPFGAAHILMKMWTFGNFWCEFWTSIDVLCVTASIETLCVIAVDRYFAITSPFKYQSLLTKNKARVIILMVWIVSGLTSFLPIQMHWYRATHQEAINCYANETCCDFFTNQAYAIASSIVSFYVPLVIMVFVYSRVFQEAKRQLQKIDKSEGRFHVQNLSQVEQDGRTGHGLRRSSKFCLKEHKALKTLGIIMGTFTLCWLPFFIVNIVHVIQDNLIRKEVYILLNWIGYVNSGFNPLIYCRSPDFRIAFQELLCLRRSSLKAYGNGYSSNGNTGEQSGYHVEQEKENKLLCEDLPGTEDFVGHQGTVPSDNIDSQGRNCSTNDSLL
a7 integrin act = activators of alpha7 integrin expression for muscular dystrophy. alpha7betagal myoblasts, beta-gal FDG fluorescence, 48 h. Potency, µM (series often up to 38.3 µM), without a hit: at the highest dose activation, usual class: activators. 0.064% of 350,000 active. AID 624291;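 also: potency is read from the fitted curve at half-maximal effect; 100% = response of the positive control SU9516; nearly all actives have a fitted effect of over 60% in size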
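Alpha7betagal+/- myoblasts (passage 13) were plated 16-24 hr, then exposed to compounds (1:260 dilution of DMSO stock) for 48 hours at 37C. After MPER lysis, β-galactosidase reporter activity was read as FDG fluorescence (ex 480/em 540) after 30 minutes.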
D3 ag = activates the human D3 dopamine receptor | max activation, % | 0.58% of 410,000 active | D3R DiscoveRx beta-arrestin cells, luminescence, 90 min | P35462; in the data active = max activation above about 30%; also: 0% is about no effect
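Agonist-mode cell screen: cells plated at 1500/well and incubated overnight at 37 °C, then exposed to library compounds for 90 min at 37 °C. Detection reagent was added for 30–60 min at room temperature, and luminescence was read.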
Active calls of the source: *; [ ] = remark or other dose. Only some compounds are listed: those with a hit (about 2.9% of all), similar ones and a draw of the others. Unless noted, calls follow the shape of the dose curve; as a rule, active = well fitted curve in the direction sought with a large enough effect; inconclusive = small, poorly fitted or top-dose-only effect, or another doubt; inactive = no such curve, though single readings can be large; an effect the other way counts as inactive or inconclusive.

For COc1ccc(C(CNC(=O)c2cccc(S(=O)(=O)NCc3ccccc3)c2)N(C)C)cc1 (configuration not stated) the results were mIDH1 inhibitor 4.4%, D3 antag -71.3*, B2AR arrestin -1.1%, a7 integrin act -10.7% and D3 ag -25.0.
Cc1ccc(CNC(=O)CSc2nc(=O)n(Cc3ccco3)c3c2CCC3)cc1 was read as mIDH1 inhibitor 9.5% and D3 ag -3.2.
COc1ccc(Cl)cc1NC(=O)c1cnc2sc(N3CCOCC3)nn2c1=O was read as mIDH1 inhibitor 3.7% and D3 ag 8.7.
`O=C(c1ccc2c3c(cccc13)CC2)C1CCCN(Cc2ccncc2)C1` (configuration not stated) gave mIDH1 inhibitor -5.9%, D3 antag -52.9*, B2AR arrestin -0.2%, a7 integrin act -45.9% and D3 ag -16.2.
Screening C=C1SC(Nc2c(C)cccc2C)=NC12CCCCC2 returned mIDH1 inhibitor 1.0%, D3 antag -16.6, B2AR arrestin -0.4%, a7 integrin act -43.8% and D3 ag -5.8.
`CCOc1ccc(-c2nnc(SCC(=O)c3ccccc3)n2-c2ccccc2)cc1` gave mIDH1 inhibitor -7.1% and D3 ag -6.1.
`O=C(NCCN1CCc2ccccc2C1)C1CCN(S(=O)(=O)N2CCCCC2)CC1` gave mIDH1 inhibitor 6.0%, D3 antag -66.0*, B2AR arrestin -0.1%, a7 integrin act 3.5% and D3 ag -28.9.
Screening O=C(NCCC1=CCCCC1)C1CCC(CNc2nc(=S)[nH]c3ccccc23)CC1 (configuration not stated) returned mIDH1 inhibitor -3.4%, D3 antag -83.4*, B2AR arrestin 0.4%, a7 integrin act 0.0% and D3 ag -12.6.
Screening CC(=O)NCC1(c2ccccc2)CCN(CCCC(=O)c2ccc(F)cc2)CC1 returned mIDH1 inhibitor -6.6%, D3 antag -115.7*, a7 integrin act -18.7% and D3 ag -8.2.
Screening COc1ccc(CCC(=O)N2CCN(c3ccc([N+](=O)[O-])cc3)CC2)cc1OC returned mIDH1 inhibitor 0.0%, D3 antag 16.3, B2AR arrestin -0.4%, a7 integrin act 0.0% and D3 ag 7.0.
CCc1ccccc1OCCCN1CCCC1 was read as mIDH1 inhibitor 2.9%, D3 antag inconclusive, B2AR arrestin -0.4%, a7 integrin act -9.4% and D3 ag -2.0.
Screening CCOc1ccc(CCn2c(-c3ccco3)nc3ccccc3c2=O)cc1OCC returned mIDH1 inhibitor 1.3%, D3 antag 28.1, B2AR arrestin -0.9%, a7 integrin act 8.8% and D3 ag 35.9*.
Screening CC1CC(C)CN(CCCOc2ccccc2[N+](=O)[O-])C1 (configuration not stated) returned mIDH1 inhibitor -2.0%, D3 antag inconclusive, B2AR arrestin -3.5%, a7 integrin act -20.6% and D3 ag -7.4.
CN(C)c1nc(-c2ccccc2)nnc1C(F)(F)F was read as mIDH1 inhibitor 2.9%, D3 antag -64.5*, B2AR arrestin 0.2%, a7 integrin act -6.1% and D3 ag 3.4.
`CN(C/C=C/c1ccccc1[N+](=O)[O-])Cc1ccccc1` gave mIDH1 inhibitor -1.6%, D3 antag -80.2*, B2AR arrestin -0.7%, a7 integrin act 1.2% and D3 ag -0.3.
For COc1ccc(CCN2C(=O)c3[nH]nc(-c4ccccc4O)c3C2c2cccc(O)c2)cc1OC (configuration not stated) the results were mIDH1 inhibitor -13.6%, D3 antag -1.9, B2AR arrestin -0.6%, a7 integrin act -1.0% and D3 ag 0.6.
O=C(O)c1c[nH]c2ccc([N+](=O)[O-])cc2c1=O was read as mIDH1 inhibitor -0.8%, D3 antag -25.8, a7 integrin act -7.0% and D3 ag -8.3.
Screening CN1CCN(c2nc(NCCOC34CC5CC(CC(C5)C3)C4)nc(OCC(F)(F)F)n2)CC1 returned mIDH1 inhibitor 9.1%, D3 antag -60.7*, B2AR arrestin -0.2%, a7 integrin act -14.7% and D3 ag -12.9.
`CC1=C/C(=N\OS(=O)(=O)c2ccccc2)C(C)=CC1=O` gave mIDH1 inhibitor 22.9%, D3 antag -73.4*, B2AR arrestin -0.3%, a7 integrin act -55.1% and D3 ag -0.9.
`CCOC(=O)c1c[nH]c(=S)n(-c2ccccc2)c1=O` gave mIDH1 inhibitor -6.8%, D3 antag -11.2, B2AR arrestin 0.0%, a7 integrin act 15.7% and D3 ag 30.2*.
Screening O=C(NCCN1CCN(c2ccccc2)CC1)C1(S(=O)(=O)c2ccc(Cl)cc2)CC1 returned mIDH1 inhibitor 6.5%, D3 antag -52.5*, B2AR arrestin 0.3%, a7 integrin act -0.3% and D3 ag -1.3.
Screening O=S(=O)(Cc1ccccc1)N1CCC(N2CCN(c3ccccc3)CC2)CC1 returned mIDH1 inhibitor 6.7%, D3 antag inconclusive, B2AR arrestin -0.2%, a7 integrin act 4.0% and D3 ag 68.5*.
Screening CC(=O)Nc1cccc(-c2nnc(SCC(=O)c3cc([N+](=O)[O-])ccc3Br)o2)c1 returned mIDH1 inhibitor -11.2% and D3 ag -13.2.
For Oc1ccccc1-c1cc(-c2ccc(F)cc2)n[nH]1 the results were mIDH1 inhibitor 13.7%, D3 antag 3.3, B2AR arrestin -0.5%, a7 integrin act 8.4% and D3 ag 2.2.
For COc1ccc(NC2=Nc3ccccc3CC2)cc1 the results were mIDH1 inhibitor 4.0%, D3 antag -55.6*, B2AR arrestin 0.2%, a7 integrin act -6.5% and D3 ag -33.7.
COCC(=O)NC1CC2CCCC(C1)N2Cc1ccccc1 (configuration not stated) was read as mIDH1 inhibitor 2.3%, D3 antag -77.5*, B2AR arrestin -0.3%, a7 integrin act 12.8% and D3 ag 2.2.
For Cc1cc(N)n(-c2ncnc3scc(-c4ccc(Cl)cc4)c23)n1 the results were mIDH1 inhibitor -0.7%, D3 antag 5.4, B2AR arrestin 0.3%, a7 integrin act 8.0% and D3 ag 5.4.
CC(=O)Nc1cccc(C(=O)/C=C/c2cccs2)c1 was read as mIDH1 inhibitor 1.9%, D3 antag -62.4*, B2AR arrestin -0.1%, a7 integrin act -34.3% and D3 ag -4.9.
Cn1cccc1CNCc1ccccc1Cl was read as mIDH1 inhibitor 5.3%, D3 antag -64.0*, B2AR arrestin -0.3%, a7 integrin act 1.4%[7.66 µM] and D3 ag -31.4.
`CCn1c(O)c(N=NC2=NC(=O)CS2)c2ccccc21` gave mIDH1 inhibitor 7.9%, D3 antag -79.5*, B2AR arrestin -4.0%, a7 integrin act -13.2% and D3 ag -16.0.
